# According to the supplement of paper PMC8728848:
# Many of the other results were omitted from the sample, so the strongest signals are more common in it than they were.
# B1: Pbx2 (Cryptococcus neoformans) (protein)
# chain: AVSPLPSSTELVFYSQKRRRRRICSTATGSLSTPDPTRMTSDPYKRVGMRFSSVPRLLITFLSLLLLVSAAPPCVRFADYDSINQMFIDGGPGTKVLLCPNRLYRLSGPIIFTAADQEIATYGYPTGSERAVLRVEGRNTATAIQGDCRRCARVSVKNLVVDGNRKKLGRMRDFQLATGLVVLGGNEGQSIQNSWIKNPRGFTAIHIREGDKLQCSGARVEKNEIGPVGEEYDPEKDGDDPEMSPLGRPLADGVSIACRDSFIRDNTFRDNTDAAIVVYCSPGTLIHANHIFAQSLSAMAGILMVDSTPFNGDYTGTVVRSNIIDAVSRTIRVGIGIGPTVWSDDTETILTGGSVIGNGLKGRYMGYGIAAAGLKQWTIKDNWDEAKHEGRKSARCFDEPVNPDPIGLLYNRPTMEDCTVQSGFADHDFQYLVCIDGLYDKTNPPKHDPAPLAHDPSPTNAQEDNTVQQDGGDSKSKSIEQPREASDIEAEPSVEKMFSTGSEMMDDVLEHSHQRMHEVIDHLSRRIDILGAASAGKGSGDSKISEVLDPAMSSHLEKLQRKIEHLEFSLRSQIETAIQLRSAIQGWDQEMALVTDWEYDILLDVRHKLELSSYPHDQPLDPRLMRGQSYLNNEAVLVDDHSHPSLEGENLRAMSDRARLNANEEA
# How the values were obtained:
# Assay in all cases: glycan array binding signal (z-score within array); higher = stronger binding
# Details in all cases: glycan notation: IUPAC condensed, linker removed
# [1] = target: Fuc(a1-2)Gal(b1-4)[Fuc(a1-3)]GlcNAc(b1-3)GalNAc
# Summary of the method: (§1)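 The Consortium for Functional Glycomics database supplied 3228 glycan arrays, of which those lacking an available protein sequence were dropped. The binding signal, a within-array Z-score, was averaged across arrays of the same protein sequence and across linkers. Negative scores can be read as non-binding.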
# [2] = target: Fuc(a1-2)Gal6S(b1-3)GlcNAc6S
# Summary of the method: as §1
# Fuc(a1-2)Gal6S(b1-4)Glc = target: Fuc(a1-2)Gal6S(b1-4)Glc
# Summary of the method: as §1
# [3] = target: Fuc(a1-2)[Gal(a1-3)]Gal(b1-3)GlcNAc(b1-2)Man(a1-3)[Fuc(a1-2)[Gal(a1-3)]Gal(b1-3)GlcNAc(b1-2)Man(a1-6)]Man(b1-4)GlcNAc(b1-4)GlcNAc
# Summary of the method: as §1
# [4] = target: Fuc(a1-2)[Gal(a1-3)]Gal(b1-3)GlcNAc(b1-3)GalNAc
# Summary of the method: as §1
# [5] = target: Fuc(a1-3)[Gal(b1-4)]GlcNAc
# Summary of the method: as §1
# [6] = target: Fuc(a1-3)[Gal(b1-4)]GlcNAc(b1-2)Man
# Summary of the method: as §1
# [7] = target: Fuc(a1-3)[Gal(b1-4)]GlcNAc(b1-2)Man(a1-3)[Fuc(a1-3)[Gal(b1-4)]GlcNAc(b1-2)Man(a1-6)]Man(b1-4)GlcNAc(b1-4)GlcNAc
# Summary of the method: as §1
# [8] = target: Fuc(a1-3)[Gal3S(b1-4)]GlcNAc
# Summary of the method: as §1
# [9] = target: Fuc(a1-3)[GalNAc(b1-4)]GlcNAc
# Summary of the method: as §1
# [10] = target: Gal(a1-3)Gal(b1-3)[Fuc(a1-4)]GlcNAc(b1-2)Man(a1-3)[Gal(a1-3)Gal(b1-3)[Fuc(a1-4)]GlcNAc(b1-2)Man(a1-6)]Man(b1-4)GlcNAc(b1-4)GlcNAc
# Summary of the method: as §1
# Gal(a1-3)Gal(b1-4)GlcNAc = target: Gal(a1-3)Gal(b1-4)GlcNAc
# Summary of the method: as §1
# [11] = target: Gal(b1-3)GlcNAc(b1-2)Man(a1-3)[GlcNAc(b1-4)][Gal(b1-3)GlcNAc(b1-2)Man(a1-6)]Man(b1-4)GlcNAc(b1-4)GlcNAc
# Summary of the method: as §1
# [12] = target: Gal(b1-3)GlcNAc(b1-3)GalNAc
# Summary of the method: as §1
# [13] = target: Gal(b1-4)GlcNAc(b1-3)Gal(b1-3)GlcNAc
# Summary of the method: as §1
# [14] = target: Gal(b1-4)GlcNAc(b1-3)Gal(b1-4)GlcNAc(b1-2)Man(a1-3)[Gal(b1-4)GlcNAc(b1-3)Gal(b1-4)GlcNAc(b1-2)Man(a1-6)]Man(b1-4)GlcNAc(b1-4)GlcNAc
# Summary of the method: as §1
# [15] = target: Gal(b1-4)GlcNAc(b1-3)Gal(b1-4)GlcNAc(b1-3)Gal(b1-4)GlcNAc
# Summary of the method: as §1
# [16] = target: Gal(b1-4)GlcNAc(b1-3)Gal(b1-4)GlcNAc(b1-3)Gal(b1-4)GlcNAc(b1-2)Man(a1-3)[Gal(b1-4)GlcNAc(b1-3)Gal(b1-4)GlcNAc(b1-3)Gal(b1-4)GlcNAc(b1-2)Man(a1-6)]Man(b1-4)GlcNAc(b1-4)GlcNAc
# Summary of the method: as §1
# [17] = target: Gal(b1-4)GlcNAc(b1-3)Gal(b1-4)GlcNAc(b1-3)[Gal(b1-4)GlcNAc(b1-3)Gal(b1-4)GlcNAc(b1-6)]GalNAc
# Summary of the method: as §1
# Gal3S6S(b1-4)GlcNAc6S = target: Gal3S6S(b1-4)GlcNAc6S
# Summary of the method: as §1
# Gal4S(b1-4)GlcNAc = target: Gal4S(b1-4)GlcNAc
# Summary of the method: as §1
# Gal4S6S(b1-4)GlcNAc = target: Gal4S6S(b1-4)GlcNAc
# Summary of the method: as §1
# Gal6S(b1-3)GlcNAc6S = target: Gal6S(b1-3)GlcNAc6S
# Summary of the method: as §1
# Gal6S(b1-4)GlcNAc6S = target: Gal6S(b1-4)GlcNAc6S
# Summary of the method: as §1
# [18] = target: GalNAc(a1-3)GalNAc(a1-3)Gal(a1-4)Gal(b1-4)GlcNAc
# Summary of the method: as §1
# GalNAc3S(b1-4)GlcNAc = target: GalNAc3S(b1-4)GlcNAc
# Summary of the method: as §1
# GalNAc4S6S(b1-4)GlcNAc = target: GalNAc4S6S(b1-4)GlcNAc
# Summary of the method: as §1
# [19] = target: GlcNAc(b1-2)[GlcNAc(b1-6)]Man(a1-6)[GlcNAc(b1-2)Man(a1-3)]Man(b1-4)GlcNAc(b1-4)[Fuc(a1-6)]GlcNAc
# Summary of the method: as §1
# [20] = target: GlcNAc(b1-3)Gal(b1-3)GalNAc
# Summary of the method: as §1
# [21] = target: GlcNAc(b1-3)Gal(b1-4)GlcNAc(b1-2)Man(a1-3)[GlcNAc(b1-3)Gal(b1-4)GlcNAc(b1-2)Man(a1-6)]Man(b1-4)GlcNAc(b1-4)GlcNAc
# Summary of the method: as §1
# [22] = target: GlcNAc(b1-3)Gal(b1-4)GlcNAc(b1-3)Gal(b1-4)GlcNAc(b1-2)Man(a1-3)[GlcNAc(b1-3)Gal(b1-4)GlcNAc(b1-3)Gal(b1-4)GlcNAc(b1-2)Man(a1-6)]Man(b1-4)GlcNAc(b1-4)GlcNAc
# Summary of the method: as §1
# [23] = target: GlcNAc(b1-3)Gal(b1-4)GlcNAc(b1-3)Gal(b1-4)GlcNAc(b1-2)[GlcNAc(b1-3)Gal(b1-4)GlcNAc(b1-3)Gal(b1-4)GlcNAc(b1-6)]Man(a1-6)[GlcNAc(b1-3)Gal(b1-4)GlcNAc(b1-3)Gal(b1-4)GlcNAc(b1-2)Man(a1-3)]Man(b1-4)GlcNAc(b1-4)[Fuc(a1-6)]GlcNAc
# Summary of the method: as §1
# [24] = target: GlcNAc(b1-4)GlcNAc(b1-4)GlcNAc
# Summary of the method: as §1
# [25] = target: GlcNAc6S(b1-3)Gal(b1-4)GlcNAc
# Summary of the method: as §1
# [26] = target: Man(a1-2)Man(a1-3)[Man(a1-6)]Man(a1-6)[Man(a1-2)Man(a1-3)]Man(b1-4)GlcNAc(b1-4)GlcNAc
# Summary of the method: as §1
# [27] = target: Man(a1-2)Man(a1-6)[Man(a1-3)]Man(a1-6)[Man(a1-2)Man(a1-2)Man(a1-3)]Man(b1-4)GlcNAc(b1-4)GlcNAc
# Summary of the method: as §1
# [28] = target: Neu5Ac(a2-3)Gal(b1-3)[GlcNAc(b1-6)]GalNAc
# Summary of the method: as §1
# [29] = target: Neu5Ac(a2-3)Gal(b1-4)GlcNAc(b1-2)Man
# Summary of the method: as §1
# [30] = target: Neu5Ac(a2-3)Gal(b1-4)GlcNAc(b1-2)[Neu5Ac(a2-3)Gal(b1-4)GlcNAc(b1-6)]Man(a1-6)[Neu5Ac(a2-3)Gal(b1-4)GlcNAc(b1-2)Man(a1-3)]Man(b1-4)GlcNAc(b1-4)GlcNAc
# Summary of the method: as §1
# [31] = target: Neu5Ac(a2-3)Gal(b1-4)GlcNAc(b1-3)Gal(b1-4)GlcNAc(b1-3)Gal(b1-4)GlcNAc
# Summary of the method: as §1
# [32] = target: Neu5Ac(a2-3)[GalNAc(b1-4)]Gal(b1-4)GlcNAc(b1-3)GalNAc
# Summary of the method: as §1
# [33] = target: Neu5Ac(a2-6)Gal(b1-4)GlcNAc(b1-2)Man
# Summary of the method: as §1
# [34] = target: Neu5Ac(a2-6)Gal(b1-4)GlcNAc(b1-3)Gal(b1-3)GlcNAc
# Summary of the method: as §1
# [35] = target: Neu5Ac(a2-8)Neu5Ac(a2-3)[Gal(b1-3)GalNAc(b1-4)]Gal(b1-4)Glc
# Summary of the method: as §1
# [36] = target: Neu5Ac(a2-8)Neu5Ac(a2-3)[GalNAc(b1-4)]Gal(b1-4)Glc
# Summary of the method: as §1
# [37] = target: Neu5Ac(a2-8)Neu5Ac(a2-8)Neu5Ac(a2-3)[GalNAc(b1-4)]Gal(b1-4)Glc
# Summary of the method: as §1
# [38] = target: Neu5Gc(a2-3)Gal(b1-3)[Fuc(a1-4)]GlcNAc
# Summary of the method: as §1
# Neu5Gc(a2-3)Gal(b1-4)Glc = target: Neu5Gc(a2-3)Gal(b1-4)Glc
# Summary of the method: as §1
# [39] = target: Neu5Gc(a2-6)Gal(b1-4)GlcNAc
# Summary of the method: as §1
binder,measurement,setting,value
B1,glycan array binding signal (z-score),[1],5.82
same,glycan array binding signal (z-score),[2],3.8
same,glycan array binding signal (z-score),Fuc(a1-2)Gal6S(b1-4)Glc,-0.497
same,glycan array binding signal (z-score),[3],-0.446
same,glycan array binding signal (z-score),[4],-0.12
same,glycan array binding signal (z-score),[5],-0.094
same,glycan array binding signal (z-score),[6],-0.041
same,glycan array binding signal (z-score),[7],0.271
same,glycan array binding signal (z-score),[8],0.057
same,glycan array binding signal (z-score),[9],-0.291
same,glycan array binding signal (z-score),[10],-0.392
same,glycan array binding signal (z-score),Gal(a1-3)Gal(b1-4)GlcNAc,-0.346
same,glycan array binding signal (z-score),[11],0.625
same,glycan array binding signal (z-score),[12],0.091
same,glycan array binding signal (z-score),[13],-0.114
same,glycan array binding signal (z-score),[14],4.98
same,glycan array binding signal (z-score),[15],0.154
same,glycan array binding signal (z-score),[16],4.44
same,glycan array binding signal (z-score),[17],2.83
same,glycan array binding signal (z-score),Gal3S6S(b1-4)GlcNAc6S,6.21
same,glycan array binding signal (z-score),Gal4S(b1-4)GlcNAc,-0.339
same,glycan array binding signal (z-score),Gal4S6S(b1-4)GlcNAc,2.65
same,glycan array binding signal (z-score),Gal6S(b1-3)GlcNAc6S,3.95
same,glycan array binding signal (z-score),Gal6S(b1-4)GlcNAc6S,2.56
same,glycan array binding signal (z-score),[18],0.168
same,glycan array binding signal (z-score),GalNAc3S(b1-4)GlcNAc,-0.522
same,glycan array binding signal (z-score),GalNAc4S6S(b1-4)GlcNAc,6.54
same,glycan array binding signal (z-score),[19],-0.377
same,glycan array binding signal (z-score),[20],-0.436
same,glycan array binding signal (z-score),[21],-0.424
same,glycan array binding signal (z-score),[22],3.17
same,glycan array binding signal (z-score),[23],1.33
same,glycan array binding signal (z-score),[24],-0.147
same,glycan array binding signal (z-score),[25],-0.104
same,glycan array binding signal (z-score),[26],-0.065
same,glycan array binding signal (z-score),[27],0.275
same,glycan array binding signal (z-score),[28],-0.075
same,glycan array binding signal (z-score),[29],4.34
same,glycan array binding signal (z-score),[30],0.027
same,glycan array binding signal (z-score),[31],-0.461
same,glycan array binding signal (z-score),[32],-0.206
same,glycan array binding signal (z-score),[33],0.729
same,glycan array binding signal (z-score),[34],-0.368
same,glycan array binding signal (z-score),[35],0.256
same,glycan array binding signal (z-score),[36],-0.131
same,glycan array binding signal (z-score),[37],0.212
same,glycan array binding signal (z-score),[38],-0.266
same,glycan array binding signal (z-score),Neu5Gc(a2-3)Gal(b1-4)Glc,-0.241
same,glycan array binding signal (z-score),[39],-0.317
